Laboratory results: PubChem BioAssay (Tox21)
Records with an inconclusive call do not appear. Active and inactive are the calls of the source. Unless noted, the call rests on the fitted dose curve.

Experiments:
[1] = Nuclear factor erythroid 2-related factor 2/antioxidant responsive element (Nrf2/ARE) small molecule agonists: qHTS cell viability counter screen in human keratinocytes (AID 1919968; active means well fitted cell-killing curve with a large enough effect in the repeat runs; further: nearly all actives have a fitted effect of over 55% in size)
Summary of the method: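 HaCaT ARE reporter line, 1,500 cells/well; 5 h settle, 37 C/5% CO2; cpd in DMSO pinned; 23 h exposure; CellTiter-Fluor, 1 h; fluorescence.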

[2] = Nuclear factor erythroid 2-related factor 2/antioxidant responsive element (Nrf2/ARE) small molecule agonists: luciferase reporter gene qHTS assay in human keratinocytes (AID 1919969); further: nearly all actives have a fitted effect of over 35% in size
[3] = target: Gonadotropin-releasing hormone receptor (Homo sapiens) (UniProt P30968); experiment: Human gonadotropin-releasing hormone receptor (GnRHR) small molecule agonists, calcium flux assay in GnRHR-HEK293 cells (AID 1920063); further: nearly all actives have a fitted effect of over 35% in size
Summary of the method: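 GnRHR-HEK293, 1500 cells/well, 18 h 37 C/5% CO2; Ca dye 1 h 37 C; cpd pinned (DMSO), agonist mode; kinetic FL 480/540, 3 min, 1 s reads; 15 conc, n=3.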

[4] = G protein-coupled receptor (GPCR) small molecule agonists, calcium flux assay: HEK293 wild type cell line counter screen (AID 1920065)
Summary of the method: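 Kinetic fluorescence at Ex/Em 480/540, recorded every second over 3 min, served as the read-out after compound addition. Each compound was tested at 15 concentrations in triplicate on cells pre-loaded with calcium dye for 1 h.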

[5] = p53 small molecule agonists, cell-based qHTS assay with human liver microsomes (AID 1963577);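 further: p53 response element beta-lactamase reporter cells with liver microsomes plus NADPH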
Summary of the method: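 Reporter activation was measured by LiveBLAzer fluorescence intensity in p53RE-bla cells, which had been exposed to compounds for 16 h at 37 C alongside 0.5 mg/mL human liver microsomes and 0.5 mg/mL NADPH (final concentrations).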

[6] = p53 small molecule agonists, cell-based qHTS assay with rat liver microsomes (AID 1963578)
Summary of the method: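 Compound in DMSO added to p53RE-bla cells 5 h post-plating; rat microsomes/NADPH 0.5 mg/mL final; 16 h, 37 C; LiveBLAzer 2 h RT.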

[7] = p53 small molecule agonists, cell-based qHTS assay with human liver microsomes: qHTS cell viability counter screen (AID 1963579); further: nearly all actives have a fitted effect of over 45% in size
Summary of the method: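 HLM-supplemented (0.5 mg/mL final) and NADPH-supplemented (0.5 mg/mL final) p53RE-bla cultures, 4,000 cells per well, were dosed with compounds in DMSO for 16 h at 37 C; luminescent ATP detection (CellTiter-Glo, 30 min, room temperature) quantified surviving cells.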

[8] = p53 small molecule agonists, cell-based qHTS assay with rat liver microsomes: qHTS cell viability counter screen (AID 1963580); further: nearly all actives have a fitted effect of over 45% in size
Summary of the method: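 p53RE-bla HCT-116 cells were exposed 16 h at 37 C to compounds with rat liver microsomes (0.5 mg/mL) and NADPH (0.5 mg/mL). Viability was measured in the same wells as ATP content by CellTiter-Glo luminescence.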

[9] = p53 small molecule agonists, cell-based qHTS assay: qHTS cell viability counter screen (AID 1963581); further: nearly all actives have a fitted effect of over 45% in size
Summary of the method: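 HCT-116 p53RE-bla cells, 4,000/well, plated 5 h before compound pin transfer; 16 h at 37 C; bla substrate 2 h RT; then CellTiter-Glo, 30 min RT, luminescence.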

[10] = p53 small molecule agonists, cell-based qHTS assay (AID 1963582; active means well fitted activation curve with a large enough effect in the signal ratio in the repeat runs, not every such curve was filed as active; the % refers to the signal ratio)
Summary of the method: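 Reporter line: p53RE-bla. Pre-incubation 5 h, 37 C, 5% CO2; compound (DMSO, pin tool) 16 h, 37 C; B/G FRET substrate 2 h RT; fluorescence intensity read.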

[11] = target: 5-hydroxytryptamine receptor 2A (Homo sapiens) (UniProt P28223); experiment: 5-hydroxytryptamine receptor 2A (HTR2A) small molecule antagonists, cell-based qHTS assay (AID 1963586); further: nearly all actives have a fitted effect of over 45% in size
Summary of the method: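 Antagonist-mode intracellular calcium assay: DOI (4 nM) added after 5 min compound pre-incubation at room temperature to dye-loaded HTR2A-CHO cells. Fluorescence followed for 3 min, sampled every second.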

[12] = target: 5-hydroxytryptamine receptor 2A (Homo sapiens) (UniProt P28223); experiment: 5-hydroxytryptamine receptor 2A (HTR2A) small molecule agonists, cell-based qHTS assay (AID 1963587); further: nearly all actives have a fitted effect of over 30% in size
Summary of the method: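 CHO cells stably expressing human HTR2A, plated 18 h, loaded with calcium dye 1 h at 37 C. Agonist mode: compounds added and intracellular calcium fluorescence recorded kinetically for 2 min at 1 sec intervals.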

[13] = target: Muscarinic acetylcholine receptor M1 (Homo sapiens) (UniProt P11229); experiment: Cholinergic receptor muscarinic 1 (CHRM1) small molecule agonists, cell-based qHTS assay (AID 1963589); further: nearly all actives have a fitted effect of over 35% in size
Summary of the method: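 Human M1 in stable CHO line; 18 h plating, 1 h dye load 37 C; cpd added (agonist mode); Ca2+ fluorescence kinetic read, 1 s intervals; 15 conc, 3 runs.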

[14] = cAMP Responsive Elements (CRE) small molecule agonists, cell-based qHTS assay (AID 1963590)
Summary of the method: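 HEK 293T CRE-bla, 2,000 cells/well, 18 h preincubation 37 C/5% CO2; cpds (DMSO) pinned, 3 h; LiveBLAzer B/G FRET substrate, 2 h RT.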

[15] = cAMP Responsive Elements (CRE) small molecule antagonists, cell-based qHTS assay (AID 1963591; active means well fitted inhibition curve with a large enough effect in the signal ratio in the repeat runs, not every such curve was filed as active; the % refers to the signal ratio)
Summary of the method: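 Beta-lactamase reporter read by FRET substrate (LiveBLAzer B/G) after 2 h at room temperature. CRE-bla HEK293T cells had received compound plus 0.25 uM (final) NKH477 for 3 h at 37 °C.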

[16] = target: Beta-2 adrenergic receptor (Homo sapiens) (UniProt P07550); experiment: Adrenergic beta2 receptor (ADRB2) small molecule antagonists, cell-based qHTS assay (AID 1963592); further: series mostly up to about 92 µM; nearly all actives have a fitted effect of over 50% in size
Summary of the method: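 Cells (CHO, stable ADRB2 overexpression) incubated 18-20hr at 37C; compounds added from DMSO; agonist mix (1nM isoproterenol, 100uM IBMX, 25uM Ro-20-1724) added; 0.5hr RT; d2-cAMP and anti-cAMP-cryptate added; 1hr RT; 665/615 nm read.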

[17] = target: Beta-2 adrenergic receptor (Homo sapiens) (UniProt P07550); experiment: Adrenergic beta2 receptor (ADRB2) small molecule agonists, cell-based qHTS assay (AID 1963593);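 further: CHO cells stably overexpressing human ADRB2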
Summary of the method: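 CHO cells stably over-expressing ADRB2 were plated overnight at 37C, then dosed with compounds plus a stimulation mix containing 100uM IBMX and 25uM Ro-20-1724 for 0.5hr at room temperature. cAMP was measured by HTRF competition, 1hr.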

[18] = target: D(2) dopamine receptor (Homo sapiens) (UniProt P14416); experiment: Dopamine D2 receptor (DRD2) small molecule agonists, cell-based qHTS assay (AID 1963594); further: nearly all actives have a fitted effect of over 35% in size
Summary of the method: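 HEK293 cells stably expressing human DRD2, pre-treated with PDE inhibitor Ro20-1724 (0.1 mM final) and compound 10 min at room temperature, then stimulated with NKH477 (200nM […]) for 30 min. cAMP read by HTRF (665/620 nm).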

[19] = target: D(2) dopamine receptor (Homo sapiens) (UniProt P14416); experiment: Dopamine D2 receptor (DRD2) small molecule antagonists, cell-based qHTS assay (AID 1963595; active means well fitted inhibition curve with a large enough effect in the signal ratio in the repeat runs, with a control signal flat; the % refers to the signal ratio)
Summary of the method: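 HEK293 cells stably expressing DRD2, preincubated with 0.1 mM Ro20-1724 and compounds 10 min, were stimulated with 200 nM NKH477 plus 12 nM quinpirole for 30 min at room temperature; cAMP measured by HTRF (665/620 nm).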

[20] = target: Muscarinic acetylcholine receptor M1 (Homo sapiens) (UniProt P11229); experiment: Cholinergic receptor muscarinic 1 (CHRM1) small molecule antagonists, cell-based qHTS assay (AID 1963588); further: nearly all actives have a fitted effect of over 40% in size
Summary of the method: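 CHRM1-CHO calcium-flux assay, antagonist mode. Cells were seeded 18 h, dye-loaded 1 h at 37 C and given compound for 5 min at RT, then acetylcholine was added at 50nM. FDSS fluorescence was read 3 min; 15 concentrations, three runs.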
On the % scale 0 is the no-effect control and ±100 the full control effect.

Sequence of Gonadotropin-releasing hormone receptor (Homo sapiens) (P30968 whole entry, looked up): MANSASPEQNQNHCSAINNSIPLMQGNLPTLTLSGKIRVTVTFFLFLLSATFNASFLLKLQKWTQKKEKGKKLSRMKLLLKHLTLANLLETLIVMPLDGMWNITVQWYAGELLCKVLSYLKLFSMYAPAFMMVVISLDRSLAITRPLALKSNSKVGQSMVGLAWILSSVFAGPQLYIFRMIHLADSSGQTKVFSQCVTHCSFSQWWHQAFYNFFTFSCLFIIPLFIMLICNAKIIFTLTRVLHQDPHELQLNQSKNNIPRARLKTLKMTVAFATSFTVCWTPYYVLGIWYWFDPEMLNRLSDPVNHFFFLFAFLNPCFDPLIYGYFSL
Sequence of Muscarinic acetylcholine receptor M1 (Homo sapiens) (P11229 whole entry, looked up): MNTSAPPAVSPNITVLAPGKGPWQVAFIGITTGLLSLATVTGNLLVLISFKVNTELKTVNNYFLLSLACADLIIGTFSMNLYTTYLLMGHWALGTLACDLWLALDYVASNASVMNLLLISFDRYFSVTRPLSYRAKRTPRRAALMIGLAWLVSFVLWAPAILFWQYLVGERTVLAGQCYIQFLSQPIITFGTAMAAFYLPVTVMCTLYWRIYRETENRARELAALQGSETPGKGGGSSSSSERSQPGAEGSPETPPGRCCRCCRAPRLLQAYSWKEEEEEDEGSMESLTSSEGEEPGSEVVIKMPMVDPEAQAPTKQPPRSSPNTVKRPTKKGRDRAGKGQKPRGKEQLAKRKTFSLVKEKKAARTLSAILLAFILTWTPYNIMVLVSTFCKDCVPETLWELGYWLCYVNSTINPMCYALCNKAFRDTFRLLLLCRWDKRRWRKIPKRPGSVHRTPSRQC
Sequence of Beta-2 adrenergic receptor (Homo sapiens) (P07550 whole entry, looked up): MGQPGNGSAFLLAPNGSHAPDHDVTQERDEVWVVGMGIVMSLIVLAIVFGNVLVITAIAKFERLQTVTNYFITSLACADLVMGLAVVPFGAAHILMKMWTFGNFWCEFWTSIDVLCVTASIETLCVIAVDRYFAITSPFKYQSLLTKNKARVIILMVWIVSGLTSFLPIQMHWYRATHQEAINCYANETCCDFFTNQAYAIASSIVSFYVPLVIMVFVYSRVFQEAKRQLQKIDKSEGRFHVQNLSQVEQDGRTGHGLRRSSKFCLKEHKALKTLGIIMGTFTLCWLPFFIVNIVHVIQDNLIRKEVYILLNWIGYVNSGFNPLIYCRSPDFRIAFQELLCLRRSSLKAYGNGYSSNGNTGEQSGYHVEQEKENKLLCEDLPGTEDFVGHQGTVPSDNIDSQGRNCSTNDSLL
Sequence of 5-hydroxytryptamine receptor 2A (Homo sapiens) (P28223 whole entry, looked up): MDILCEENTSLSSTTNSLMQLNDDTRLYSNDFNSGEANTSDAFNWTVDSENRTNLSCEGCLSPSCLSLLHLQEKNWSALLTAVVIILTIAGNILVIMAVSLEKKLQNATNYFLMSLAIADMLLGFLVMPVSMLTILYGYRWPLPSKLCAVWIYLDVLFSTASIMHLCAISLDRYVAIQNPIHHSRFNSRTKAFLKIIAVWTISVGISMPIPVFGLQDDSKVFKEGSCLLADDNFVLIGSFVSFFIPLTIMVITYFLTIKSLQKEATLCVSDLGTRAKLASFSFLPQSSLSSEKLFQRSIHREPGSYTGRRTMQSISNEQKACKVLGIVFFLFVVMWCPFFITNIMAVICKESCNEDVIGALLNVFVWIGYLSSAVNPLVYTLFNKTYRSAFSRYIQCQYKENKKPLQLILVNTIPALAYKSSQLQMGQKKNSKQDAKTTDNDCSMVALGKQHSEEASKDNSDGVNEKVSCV
Sequence of D(2) dopamine receptor (Homo sapiens) (P14416 whole entry, looked up): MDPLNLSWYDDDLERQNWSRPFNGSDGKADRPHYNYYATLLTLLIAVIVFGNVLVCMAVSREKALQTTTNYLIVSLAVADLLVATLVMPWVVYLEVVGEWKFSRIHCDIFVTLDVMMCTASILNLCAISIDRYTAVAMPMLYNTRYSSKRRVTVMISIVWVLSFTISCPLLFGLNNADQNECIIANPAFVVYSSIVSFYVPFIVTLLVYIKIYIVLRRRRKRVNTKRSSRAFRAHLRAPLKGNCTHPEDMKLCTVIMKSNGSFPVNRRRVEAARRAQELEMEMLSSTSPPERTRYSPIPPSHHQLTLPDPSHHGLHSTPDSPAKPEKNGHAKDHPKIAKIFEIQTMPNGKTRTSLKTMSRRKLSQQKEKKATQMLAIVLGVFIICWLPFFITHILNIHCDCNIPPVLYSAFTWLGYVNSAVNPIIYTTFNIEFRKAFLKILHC

CCCCCCCCCCCCCCCCBr
inactive: activity change, negative = cytotoxicity [1] 3.53% [at 19 µM] | activity, positive = activation [2] -1.44% [at 19 µM] | activity change [3] 0.0207% [at 11.8 µM, stronger effect = higher value] | activation [4] -0.623% [at 11.8 µM] | activation [5] -0.838% [at 13.5 µM] | activation [6] -1.9% [at 13.6 µM] | activity change, negative = cytotoxicity [7] 0.899% [at 13.5 µM] | activity change, negative = cytotoxicity [8] 0.7% [at 13.5 µM] | activity change, negative = cytotoxicity [9] 4.33% [at 13.5 µM] | activation [10] 4.11% [at 13.5 µM] | activity, negative = inhibition [11] 4.99% [at 12.7 µM] | activation [12] -4.48% [at 15.9 µM] | activation [13] -0.125% [at 15.8 µM] | activation [14] -0.367% [at 19 µM] | activity change, negative = inhibition [15] -0.0105% [at 18.9 µM] | activity change, negative = inhibition [16] -0.441% [at 19 µM] | activation [17] -6.98% [at 19 µM] | activation [18] -0.697% [at 19 µM] | activity change, negative = inhibition [19] -0.776% [at 18.9 µM]

CCC(=O)OC(C)(C)C1CC=C(C)CC1 (stereo unspecified)
inactive: Potency [1] | Potency [2] | Potency [3] | Potency [4] | Potency [5] | Potency [6] | Potency [7] | Potency [8] | Potency [9] | Potency [10] | Potency [11] | Potency [12] | Potency [20] | Potency [14] | Potency [17] | Potency [18] | Potency [19]

CC1=CC[C@@]23C[C@@H]1C(C)(C)[C@@H]2CC[C@H]3C
inactive: Potency [1] | Potency [2] | Potency [3] | Potency [4] | Potency [5] | Potency [6] | Potency [7] | Potency [8] | Potency [9] | Potency [10] | Potency [11] | Potency [12] | Potency [20] | Potency [13] | Potency [14] | Potency [15] | Potency [17] | Potency [18]

CCCCCCCCCCCCCC
inactive: Potency [1] | Potency [2] | Potency [3] | Potency [4] | Potency [5] | Potency [6] | Potency [7] | Potency [8] | Potency [9] | Potency [10] | Potency [11] | Potency [12] | Potency [20] | Potency [13] | Potency [14] | Potency [16] | Potency [17] | Potency [18] | Potency [19]

C[C@@H]1NC(=O)[C@@H](N)CNC(=O)[C@H](C2CCNC(N)=N2)NC(=O)/C(=C/NC(N)=O)NC(=O)[C@H](CNC(=O)C[C@@H](N)CCCN)NC1=O (stereo partly specified)
inactive: activity change, negative = cytotoxicity [1] -0.202% [at 0.349 µM] | activity, positive = activation [2] -0.551% [at 0.349 µM] | activity change [3] -0.0026% [at 0.217 µM, stronger effect = higher value] | activation [4] -0.973% [at 0.217 µM] | activation [5] -0.0566% [at 0.249 µM] | activation [6] 0.811% [at 0.249 µM] | activity change, negative = cytotoxicity [7] 0.952% [at 0.249 µM] | activity change, negative = cytotoxicity [8] -3.72% [at 0.249 µM] | activity change, negative = cytotoxicity [9] -17.8% [at 0.249 µM] | activation [10] 5.76% [at 0.249 µM] | activity, negative = inhibition [11] 39.2% [at 0.233 µM] | activity, negative = inhibition [20] -3.02% [at 0.232 µM] | activation [13] -0.0449% [at 0.29 µM] | activation [14] -0.384% [at 0.349 µM] | activity change, negative = inhibition [15] 0.0328% [at 0.349 µM] | activity change, negative = inhibition [16] 6.03% [at 0.349 µM] | activation [17] -2.39% [at 0.349 µM] | activation [18] -0.993% [at 0.349 µM] | activity change, negative = inhibition [19] -5.12% [at 0.348 µM]

CC(=O)c1ccccc1O
inactive: Potency [1] | Potency [2] | Potency [3] | Potency [4] | Potency [5] | Potency [6] | Potency [7] | Potency [8] | Potency [9] | Potency [10] | Potency [11] | Potency [12] | Potency [20] | Potency [13] | Potency [14] | Potency [15] | Potency [16] | Potency [18] | Potency [19]
